# Many of the other results were omitted from the sample, so hits are more common in it than they were.
# PglD DTNB – C. jejuni PglD acetyltransferase inhibitors, primary screen, biochemical, DTNB colorimetric, single point; inhibition, % at 12.5 µM; purified PglD enzyme, DTNB colorimetric CoA detection; actives 0.098% (n = 360,000); AID 602405, 2012; in the data active = inhibition above about 16%, passing the limit was not always enough; inconclusive = no clear call, values can overlap the other calls
# N-glyco inh – increase of ERlucT glycosylation luciferase signal, primary screen, N-linked glycosylation inhibitor project, D54 ERlucT cells, luminescence, set 2. D54 ERlucT glycosylation luciferase reporter, 24 h; percent of 100 nM tunicamycin response. reporter increase, % at 12.5 µM. actives 0.23% (n = 360,000);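 active = mean luciferase reporter signal, scaled so untreated is 0 and the glycosylation-blocking control 100, at or above a set limit in every replicate; inconclusive = mean reaches the limit but not every replicate does; inactive = mean below the limit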;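 also: luciferase carries N-glycosylation sites so blocking glycosylation raises the light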
# Rtt109 Vps75 – inhibitors of C. albicans Rtt109/Vps75 HAT, primary screen, biochemical, ThioGlo CoA-SH fluorescence, plate reader | inhibition, % at 34.9 µM | purified Rtt109/Vps75, 4 h | actives 0.16% (n = 330,000);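 active = inhibition of at least 50% in every replicate; inconclusive = best replicate reaches 50% inhibition but some replicates fall short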
# Target sequence (Q5AAJ8 whole entry, looked up): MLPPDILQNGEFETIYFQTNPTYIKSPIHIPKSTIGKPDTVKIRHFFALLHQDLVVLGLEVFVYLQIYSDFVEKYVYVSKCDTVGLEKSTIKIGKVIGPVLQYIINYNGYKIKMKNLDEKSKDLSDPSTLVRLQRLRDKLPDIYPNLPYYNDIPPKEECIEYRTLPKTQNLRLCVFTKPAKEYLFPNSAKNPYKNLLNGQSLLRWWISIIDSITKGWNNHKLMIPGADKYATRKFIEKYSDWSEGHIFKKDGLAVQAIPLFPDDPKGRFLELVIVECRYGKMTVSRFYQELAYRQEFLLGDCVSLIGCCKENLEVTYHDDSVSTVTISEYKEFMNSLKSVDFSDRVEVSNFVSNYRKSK
# DENV2 CPE – inhibitors of DENV2 cytopathic effect, primary screen, cell-based, plate reader, single concentration; AID 651640, 2012; CPE inhibition, % at 9.99 µM; DENV2-infected cells, cytopathic effect rescue; actives 1.7% (n = 350,000); in the data active = CPE inhibition above about 20%, passing the limit was not always enough; inconclusive = no clear call, values can overlap the other calls; tested in BHK-21 cells
# A number is an active result; - = inactive; ? = inconclusive; . = not tested or not shown.
SMILES,PglD DTNB,N-glyco inh,Rtt109 Vps75,DENV2 CPE
COc1cccc(CN(C)S(=O)(=O)c2cccs2)c1,-,-,-,25
CSc1ccc(S(=O)(=O)NC2CC3CCC2C3)cc1 (stereo not drawn),-,-,-,37
COc1ccc(NC(=O)N(C)C[C@@H]2Oc3ccc(NC(=O)Nc4ccccc4)cc3CC(=O)N([C@@H](C)CO)C[C@@H]2C)cc1,-,.,.,25.4
CN(C(=O)Nc1ccc(F)cc1)[C@H]1C[C@H]2c3[nH]c4ccccc4c3CCN2C(=O)[C@H]1CO,-,-,.,44
CC(=O)Nc1ccc2c(c1)C(=O)N(C)[C@@H]1CC[C@@H](CC(=O)NC3CCCCC3)O[C@H]1CO2,-,.,.,-
COc1ccc(-c2ccc3c(c2)[C@H]2[C@H](CCN2S(=O)(=O)c2ccc(OC)cc2)[C@H](CO)N3)cc1,-,.,.,54
CO[C@@H]1CN(C)C(=O)c2ccc(NC(=O)C3CC3)cc2OC[C@@H](C)N(C(=O)CN2CCOCC2)C[C@@H]1C,-,.,.,-
COc1ccc(CN(C)C[C@H]2OCCCC[C@@H](C)Oc3ccc(NS(=O)(=O)c4ccc(F)cc4)cc3C(=O)N([C@@H](C)CO)C[C@@H]2C)cc1,-,.,.,?
COC(=O)C1=C(C)N(Cc2ccc(Br)cc2)C(=S)NC1c1ccc(F)cc1 (stereo not drawn),.,.,.,-
O=C(C[C@H]1C=C[C@@H](NC(=O)Nc2ccc(F)cc2)[C@H](CO)O1)NCCN1CCCC1,-,.,.,-
OCCCNc1c2ccccc2nc2ccccc12,-,36,-,-
C[C@@H]1CCCCO[C@H](CN(C)S(=O)(=O)c2cccs2)[C@@H](C)CN([C@H](C)CO)C(=O)c2cc(NS(=O)(=O)c3cccs3)ccc2O1,-,.,.,59
O=C(NCC[C@H]1CC[C@H](NC(=O)C2CCCC2)[C@@H](CO)O1)c1ccc(F)cc1,-,.,.,29.4
COc1ccccc1-c1ccc2c(c1)[C@H]1[C@H](CCN1C(=O)C1CCOCC1)[C@@H](CO)N2,-,.,.,-
CCC1=C(OC(=O)N(CC)CC)N2C(=O)OC(=NCC(=O)OC)[C@]2(Cc2ccccc2)[C@H]2C1=CC[C@H]1C(=O)NC(=O)[C@H]12,-,-,-,23.3
CCCN1[C@H](C(=O)N(C)C)[C@@H](CO)[C@@H]2Cn3c(ccc(/C=C/c4ccccc4)c3=O)[C@@H]21,-,.,.,56
CO[C@@H]1CN(C)C(=O)c2ccc(NC(=O)C3CCCC3)cc2OC[C@H](C)N(C(=O)CC2CC2)C[C@@H]1C,-,.,.,-
COc1ccc([C@H]2C(C(=O)O)=C[C@@H](C(C)(C)C)N2S(=O)(=O)c2ccccc2)cc1,-,-,-,83
CC(C)(C)C(=O)NCCc1nc2ccccc2n1CC(=O)c1ccccc1,-,-,-,-
O=C(CN1CCN(c2cccc(C(F)(F)F)c2)CC1)N(C1CCCC1)C1CCS(=O)(=O)C1 (stereo not drawn),-,-,-,51
COc1ccc(S(=O)(=O)N2CC[C@H]3[C@H](CO)Nc4ccc(-c5ccc(C#N)cc5)cc4[C@H]32)cc1,-,.,.,-
COc1ccccc1-c1ccc([C@H]2[C@@H](CO)N(C(=O)C3CCCC3)[C@H]2C#N)cc1,.,.,.,36
COc1ccc(/C=C2\Oc3cc(OCC(N)=O)ccc3C2=O)cc1OC,-,-,-,45
CCCNC(=O)N(C)C[C@@H]1Oc2ncc(-c3ccc(OC)cc3)cc2C(=O)N([C@@H](C)CO)C[C@H]1C,-,.,.,-
C[C@@H]1CN([C@@H](C)CO)C(=O)c2cc(NS(=O)(=O)c3cn(C)cn3)ccc2O[C@@H](C)CCCCO[C@@H]1CN(C)Cc1ccc(C(F)(F)F)cc1,-,.,.,.
SMILES,PglD DTNB,N-glyco inh,Rtt109 Vps75,DENV2 CPE
CCCNC(=O)N1CC2(C1)CN(C(=O)c1ccccc1)[C@@H](CO)c1[nH]c3cc(OC)ccc3c12,.,.,.,-
C[C@@H]1CN([C@@H](C)CO)C(=O)Cc2cc(NC(=O)Nc3ccccc3)ccc2O[C@@H]1CN(C)C(=O)Nc1ccc(F)cc1,-,.,.,39.9
COc1ccc(OCCOC(=O)CN2C(=O)NC3(CCCC3)C2=O)cc1,-,-,-,?
COc1ccccc1CNC(=O)C[C@@H]1C[C@H]2c3cc(N(C)C)ccc3O[C@H]2[C@@H](CO)O1,-,.,.,47
Cc1noc(C)c1S(=O)(=O)Nc1ccc2c(c1)CC(=O)N([C@H](C)CO)C[C@@H](C)[C@H](CN(C)Cc1ccc(C(=O)Nc3ccccc3N)cc1)O2,.,.,.,-
O=C(NCC[C@@H]1CC[C@@H](NC(=O)C2CCCC2)[C@@H](CO)O1)c1ccc(F)cc1,-,.,.,-
CC(=O)O[C@H]1CC[C@@]2(C)[C@@H](CC[C@H]3[C@@H]4CC[C@H](C(C)O)[C@@]4(C)CC(=O)[C@@H]32)C1 (stereo partly drawn),-,-,-,37.3
Cc1cc(NC(=O)c2ccc([N+](=O)[O-])cc2)n(CCC#N)n1,-,-,-,43
CC(OC(=O)c1ccccc1NCCO)C(=O)NC1CCCCC1C (stereo not drawn),-,-,-,69
CN(C)C(=O)[C@@H]1[C@@H](CO)[C@@H]2Cn3c(ccc(/C=C/c4ccccc4)c3=O)[C@@H]2N1CC1CC1,.,.,.,-
CC(C)NC(=O)Nc1ccc2c(c1)C(=O)N(C)[C@H]1CC[C@H](CC(=O)Nc3ccccc3)O[C@@H]1CO2,-,.,.,-
Cc1ccccc1-c1cc(C(=O)NCc2cccc(Br)c2)nn1CC1CC(c2cccc([N+](=O)[O-])c2)=NO1 (stereo not drawn),-,-,-,34
COc1ccc(CN(C)C[C@H]2Oc3ccc(NC(=O)Cc4cn(C)c5ccccc45)cc3C(=O)N([C@@H](C)CO)C[C@@H]2C)cc1,-,.,.,-
CO[C@@H]1CN(C)C(=O)c2cc(NC(=O)C3CCCC3)ccc2OC[C@@H](C)N(Cc2nccs2)C[C@H]1C,-,.,.,-
CC(=O)N1[C@H](CO)[C@H](c2ccc(-c3cccnc3)cc2)[C@@H]1CNC(=O)C1CCC1,.,.,.,-
Cc1noc(C)c1NC(=O)Nc1cccc2c1O[C@@H](CN(C)S(=O)(=O)c1ccc(F)cc1)[C@@H](C)CN([C@@H](C)CO)C2=O,-,.,.,89.3
CO[C@@H](CN(C)S(=O)(=O)c1ccc(F)cc1)[C@@H](C)CN(C(=O)Nc1ccccc1F)[C@H](C)CO,-,.,.,-
COc1ccccc1S(=O)(=O)N[C@@H]1CC[C@H](CCn2cc(C3CC3)nn2)O[C@H]1CO,-,.,.,-
COc1ccc(NC(=O)N(C)C[C@@H]2Oc3ccc(NC(=O)C4CC4)cc3CC(=O)N([C@@H](C)CO)C[C@@H]2C)cc1,-,.,.,-
Cc1ccc(-n2c(Cc3ccccc3)n[nH]c2=S)c(C)c1,.,-,-,-
COc1ccccc1N(CC(=O)N1CCCC1)S(=O)(=O)c1ccc(C)cc1,-,-,-,54
COc1cc2c(cc1OC)CN(C(=O)[C@H]1[C@@H]3C(=O)O[C@@H](c4ccccc4)[C@@H](c4ccccc4)N3[C@@H](c3ccccc3OCCO)[C@]13C(=O)Nc1ccccc13)CC2,-,.,.,-
Cc1ccccc1OCC(=O)N/N=C/c1ccc([N+](=O)[O-])o1,.,-,-,-
Cn1cc([N+](=O)[O-])c(C(=O)Nc2ccc(C(=O)N3CCCCC3)cc2)n1,.,-,-,38.7
CCN1CCN(S(=O)(=O)c2ccc(Cl)c(C(=O)N(C)CCOc3ccc(Cl)cc3)c2)CC1,.,-,-,67
